Reference: PubChem BioAssay AID1159580 (chemical genetic matrix, 2015)
“And” between values parts separate entries of the source, which are not always exact repeats. Equal entries are not always repeated. About 2,000 (36%) of roughly 5,500 compounds were called active. About 18% were inconclusive and are not listed. No stated cut-off is given here; in the data, active means normalized growth mostly below about 0.91 (no sharp cut-off); inconclusive means no clear call, values can overlap the other calls; inactive means mostly above about 0.92. Some of the results follow.

Assay: chemical genetic growth profiling, strain panel (AID 1159580);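 further: tested at 20 µM; growth read once vehicle control cultures reached saturation at 30 °C; 1 = growth at the plate median or of vehicle wells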
Conditions: S. cerevisiae deletion strains, growth OD

Measured: normalized growth

CN(C)C(=O)Nc1ccc(Cl)c(Cl)c1
inactive: locus YAL013W, strain DEP1, stronger effect = lower value 0.992 | locus YAL021C, strain ccr4, stronger effect = lower value 0.964 | locus YAL026C, strain drs2, stronger effect = lower value 0.97 | locus YAL030W, strain snc1, stronger effect = lower value 0.987 | locus YBL061C, strain skt5, stronger effect = lower value 0.991 | locus YBR009C, strain hhf1, stronger effect = lower value 0.926 | locus YBR021W, strain FUR4, stronger effect = lower value 0.904 | locus YBR023C, strain chs3, stronger effect = lower value 0.983 | locus YBR171W, strain sec66, stronger effect = lower value 1.01 | locus YBR229C, strain ROT2, stronger effect = lower value 1 | locus YBR231C, strain swc5, stronger effect = lower value 1.01 | locus YBR279W, strain paf1, stronger effect = lower value 0.97 | locus YCL011C, strain gbp2, stronger effect = lower value 0.954 | locus YCL016C, strain dcc1, stronger effect = lower value 0.974 | locus YCL029C, strain bik1, stronger effect = lower value 1.01 | locus YCL061C, strain MRC1, stronger effect = lower value 0.958 | locus YCL069W, strain vba3, stronger effect = lower value 0.994 | locus YCR088W, strain abp1, stronger effect = lower value 0.991 | locus YDL005C, strain med2, stronger effect = lower value 1 | locus YDL035C, strain GPR1, stronger effect = lower value 0.983 | locus YDL040C, strain nat1, stronger effect = lower value 0.991 | locus YDL074C, strain BRE1, stronger effect = lower value 0.899 | locus YDL101C, strain DUN1, stronger effect = lower value 0.999 | locus YDL134C, strain PPH21, stronger effect = lower value 0.986 | locus YDL185W, strain tfp1, stronger effect = lower value 1.02 | locus YDL192W, strain arf1, stronger effect = lower value 1 | locus YDR001C, strain nth1, stronger effect = lower value 0.99 | locus YDR069C, strain doa4, stronger effect = lower value 0.987 | locus YDR101C, strain arx1, stronger effect = lower value 1 | locus YDR137W, strain rgp1, stronger effect = lower value 1.03 | locus YDR150W, strain NUM1, stronger effect = lower value 0.993 | locus YDR159W, strain sac3, stronger effect = lower value 0.989 | locus YDR162C, strain NBP2, stronger effect = lower value 0.948 | locus YDR195W, strain ref2 1.1 | locus YDR297W, strain sur2, stronger effect = lower value 0.98 | locus YDR318W, strain mcm21, stronger effect = lower value 0.994 | locus YDR334W, strain swr1, stronger effect = lower value 1.01 | locus YDR335W, strain msn5, stronger effect = lower value 0.994 | locus YDR388W, stronger effect = lower value 0.992 | locus YDR392W, strain spt3, stronger effect = lower value 0.888 | locus YDR502C, strain sam2, stronger effect = lower value 0.989 | locus YEL003W, strain gim4, stronger effect = lower value 0.997 | locus YEL037C, strain rad23, stronger effect = lower value 0.993 | locus YEL061C, strain CIN8 (second series), stronger effect = lower value 1.01 | locus YEL061C, strain CIN8, stronger effect = lower value 0.998 | locus YER015W, strain faa2, stronger effect = lower value 0.968 | locus YER016W, strain bim1, stronger effect = lower value 0.992 | locus YER110C, stronger effect = lower value 1.01 | locus YER111C, strain swi4, stronger effect = lower value 1.02 | locus YER155C, strain BEM2 (second series), stronger effect = lower value 0.944 | locus YER155C, strain BEM2, stronger effect = lower value 1.01 | locus YER167W, strain BCK2, stronger effect = lower value 1 | locus YFR010W, strain ubp6, stronger effect = lower value 0.994 | locus YGL078C, strain dbp3, stronger effect = lower value 1.01 | locus YGL086W, strain mad1, stronger effect = lower value 0.997 | locus YGL167C, strain pmr1, stronger effect = lower value 0.988 | locus YGL173C, strain kem1, stronger effect = lower value 0.993 | locus YGL227W, strain vid30, stronger effect = lower value 0.995 | locus YGL240W, strain doc1, stronger effect = lower value 0.967 | locus YGL248W, strain PDE1, stronger effect = lower value 0.987 | locus YGL253W, strain hxk2, stronger effect = lower value 0.951 | locus YGR078C, strain PAC10, stronger effect = lower value 0.982 | locus YGR135W, strain pre9, stronger effect = lower value 0.98 | locus YGR229C, strain SMI1, stronger effect = lower value 0.942 | locus YGR252W, strain gcn5, stronger effect = lower value 0.807 | locus YHR013C, strain ard1, stronger effect = lower value 0.995 | locus YHR027C, strain rpn1, stronger effect = lower value 1.02 | locus YHR030C, strain SLT2, stronger effect = lower value 1.01 and 0.992 | locus YHR079C, strain IRE1 (second series), stronger effect = lower value 0.992 | locus YHR079C, strain IRE1, stronger effect = lower value 0.985 | locus YHR094C, strain hxt1, stronger effect = lower value 1 | locus YHR129C, strain ARP1, stronger effect = lower value 0.984 | locus YHR142W, strain chs7, stronger effect = lower value 0.887 | locus YHR200W, strain rpn10, stronger effect = lower value 0.991 | locus YIL066C, strain RNR3, stronger effect = lower value 0.981 | locus YIL073C, strain SPO22, stronger effect = lower value 0.981 | locus YIL125W, strain kgd1, stronger effect = lower value 1 | locus YIR030C, strain dcg1, stronger effect = lower value 1 | locus YJL092W, strain hpr5, stronger effect = lower value 0.982 | locus YJL095W, strain BCK1 (second series), stronger effect = lower value 1 | locus YJL095W, strain BCK1, stronger effect = lower value 0.96 and 0.984 | locus YJL115W, strain asf1, stronger effect = lower value 1 | locus YJL129C, strain trk1, stronger effect = lower value 0.984 | locus YJL134W, strain LCB3, stronger effect = lower value 0.996 | locus YJL154C, strain vps35, stronger effect = lower value 0.997 | locus YJL164C, strain tpk1, stronger effect = lower value 0.952 | locus YJL166W, strain qcr8, stronger effect = lower value 0.976 | locus YJL168C, strain set2, stronger effect = lower value 1 | locus YJL187C, strain SWE1 (second series), stronger effect = lower value 0.999 | locus YJR043C, strain POL32, stronger effect = lower value 0.88 | locus YJR066W, strain TOR1, stronger effect = lower value 0.93
